Sampled rows, rich in hits. Any-hit rate of the full collection: about 3.5%.
BoNT-A LC inh2: inhibitors of Botulinum neurotoxin A light chain protease. AID 588499. inhibition, % at 10 µM. 360,000 compounds, 0.17% hits. multiplex microsphere protease substrate cleavage, flow cytometry; further: plate controls were buffer without enzyme for full effect and enzyme alone for no effect
Anthrax LF prot: inhibitors of Bacillus anthracis lethal factor protease. P15917. multiplex microsphere protease cleavage assay, LF. 360,000 compounds, 0.12% hits. inhibition, % at 10 µM. AID 588501; further: plate controls were buffer without enzyme for full effect and enzyme alone for no effect
Target sequence (P15917 whole entry, looked up): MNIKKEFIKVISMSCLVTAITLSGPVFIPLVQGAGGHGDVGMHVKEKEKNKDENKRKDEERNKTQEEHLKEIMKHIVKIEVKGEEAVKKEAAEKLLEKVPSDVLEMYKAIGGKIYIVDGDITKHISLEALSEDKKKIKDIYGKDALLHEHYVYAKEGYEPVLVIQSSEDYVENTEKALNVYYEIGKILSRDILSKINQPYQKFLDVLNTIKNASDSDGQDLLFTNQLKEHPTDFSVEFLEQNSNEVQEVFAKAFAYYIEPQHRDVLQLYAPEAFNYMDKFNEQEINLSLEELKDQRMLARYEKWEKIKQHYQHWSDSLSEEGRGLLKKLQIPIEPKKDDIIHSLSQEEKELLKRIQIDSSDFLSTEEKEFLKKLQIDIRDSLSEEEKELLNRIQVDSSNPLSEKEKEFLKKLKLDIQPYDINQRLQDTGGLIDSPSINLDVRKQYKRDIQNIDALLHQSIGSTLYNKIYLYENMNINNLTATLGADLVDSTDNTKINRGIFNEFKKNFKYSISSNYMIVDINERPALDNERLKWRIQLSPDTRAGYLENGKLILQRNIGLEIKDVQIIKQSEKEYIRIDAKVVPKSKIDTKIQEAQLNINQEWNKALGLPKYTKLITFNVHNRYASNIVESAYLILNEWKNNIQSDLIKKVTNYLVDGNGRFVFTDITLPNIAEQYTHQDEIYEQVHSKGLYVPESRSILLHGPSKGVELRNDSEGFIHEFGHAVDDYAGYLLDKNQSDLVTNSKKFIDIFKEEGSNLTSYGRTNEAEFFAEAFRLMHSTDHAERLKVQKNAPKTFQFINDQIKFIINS
Bead autofluor: compound fluorescence in toxin protease inhibitor counterscreen; compound autofluorescence counterscreen, microsphere flow cytometry; stronger effect = higher value; fluorescence intensity (no concentration beside the values); 360,000 compounds, 3.1% hits; AID 624483; in the data active means fluorescence intensity above about 16000; inconclusive means no clear call, values can overlap the other calls
BoNT F protease: blocks Botulinum neurotoxin F light chain protease; Multiplex microsphere protease cleavage assay, flow cytometry; inhibition, % at 10 µM; 360,000 compounds, 0.22% hits; in the data active means inhibition above about 35%, passing the limit was not always enough; inconclusive means no clear call, values can overlap the other calls; further: plate controls were buffer without enzyme for full effect and enzyme alone for no effect
BJeLR lethal: kills HRASV12-expressing BJeLR cells; BJeLR (HRASV12) viability, CellTiter-Glo ATP luminescence, 48 h; inhibition, % (no concentration beside the values); 300,000 compounds, 0.17% hits; in the data active means inhibition above about 50%; inconclusive means no clear call, values can overlap the other calls
Active calls of the source: *. Unless noted, no stated cut-off is given here; in the data, active means inhibition above about 30%; inconclusive means no clear call, values can overlap the other calls; inactive means below that.

`CCCc1nc2c3ccccc3ccn2c1Cc1cccc(F)c1` gave BoNT-A LC inh2 1, Anthrax LF prot 6, Bead autofluor 6281 and BoNT F protease 0.
`COc1ccc(CN2C[C@@H](CO)O[C@@H](n3cnc4c(NC5CC5)ncnc43)C2)cc1` gave BoNT-A LC inh2 0, Anthrax LF prot 0, Bead autofluor 3744 and BoNT F protease 5.
COc1ccc(CNC(=O)C2CCN(C(=O)N(C)C)CC2)c(OC)c1 was read as BoNT-A LC inh2 inconclusive, Anthrax LF prot -4, Bead autofluor 16860*, BoNT F protease -3 and BJeLR lethal -5.
Screening O=C(NCC12CC3CC(CC(C3)C1)C2)c1nc2ncccn2n1 returned BoNT-A LC inh2 2, Anthrax LF prot -8, Bead autofluor 19103*, BoNT F protease 0 and BJeLR lethal 2.
COC(=O)c1ccc(NC(=O)COc2ccc(S(=O)(=O)N3CCCCC3)cc2)cc1 was read as BoNT-A LC inh2 2, Anthrax LF prot 2, Bead autofluor 23051*, BoNT F protease 2 and BJeLR lethal -9.
Screening O=C(Nc1ccccc1N1CCCCC1)c1ccc(-c2cccc(Cl)c2)o1 returned BoNT-A LC inh2 -1, Anthrax LF prot -5, Bead autofluor 9634, BoNT F protease 1 and BJeLR lethal 11.
CC(NC(=O)c1ccccc1Br)c1nnc(SCc2ccc([N+](=O)[O-])cc2)n1C (stereo not drawn) was read as BoNT-A LC inh2 2, Anthrax LF prot 1, Bead autofluor 19315*, BoNT F protease 5 and BJeLR lethal -13.
For Cn1c(=O)cc(OCC(=O)N2CCCc3ccccc32)c2ccccc21 the results were BoNT-A LC inh2 -2, Anthrax LF prot 1, Bead autofluor 21145*, BoNT F protease -6 and BJeLR lethal 1.
`COc1ccc(C(=O)NCCCn2ccnc2)cc1` gave BoNT-A LC inh2 0, Anthrax LF prot -5, Bead autofluor 4110, BoNT F protease inconclusive and BJeLR lethal -16.
Screening Cn1c(SCC(=O)N2CCOCC2)nnc1-c1cccc(NC(=O)c2ccccc2F)c1 returned BoNT-A LC inh2 -1, Anthrax LF prot -3, Bead autofluor 20837*, BoNT F protease -3 and BJeLR lethal -5.
Cc1nc2ccc(NC(=S)NC(C)C)cc2nc1C was read as BoNT-A LC inh2 3, Anthrax LF prot 1, Bead autofluor 22287*, BoNT F protease 3 and BJeLR lethal -6.
COc1ccc(-n2c(-c3ccccc3)cc3c2CCCC3=O)cc1 was read as BoNT-A LC inh2 inconclusive, Anthrax LF prot -4, Bead autofluor 22566*, BoNT F protease 3 and BJeLR lethal 10.
Screening COc1ccc(/C=C/C(=O)NCCOc2ccccc2OC)cc1 returned BoNT-A LC inh2 0, Anthrax LF prot -1, Bead autofluor 2491, BoNT F protease -1 and BJeLR lethal -9.
Cc1noc(C)c1COc1ccccc1C(=O)NCCOc1ccccc1 was read as BoNT-A LC inh2 -115, Anthrax LF prot -14, Bead autofluor inconclusive and BoNT F protease -185.
Screening COc1cccc(-c2cc(C(=O)Nc3ccc(OC)c(OC)c3)no2)c1 returned BoNT-A LC inh2 1, Anthrax LF prot -1, Bead autofluor 19835*, BoNT F protease 1 and BJeLR lethal -7.
`O=C(NCCN1CCOCC1)c1cc(-c2ccc(Cl)cc2)on1` gave BoNT-A LC inh2 inconclusive, Anthrax LF prot -3, Bead autofluor 17467*, BoNT F protease -5 and BJeLR lethal -1.
`C=CCOc1ccccc1/C=C/C(=O)O` gave BoNT-A LC inh2 -2, Anthrax LF prot -3, Bead autofluor 22958*, BoNT F protease 1 and BJeLR lethal -7.
For O=C(NCCc1ccccc1)c1noc2c1CCCCC2 the results were BoNT-A LC inh2 3, Anthrax LF prot 0, Bead autofluor 19823* and BoNT F protease 0.
For CN(C(=O)CSc1nc2c(c(=O)[nH]1)CCCC2)C1CCCCC1 the results were BoNT-A LC inh2 inconclusive, Anthrax LF prot -1, Bead autofluor 20234*, BoNT F protease 4 and BJeLR lethal -5.
For O=C(Oc1ccccc1)c1ccc2c(c1)C(=O)N(Cc1ccncc1)C2=O the results were BoNT-A LC inh2 0, Anthrax LF prot 4, Bead autofluor 6267, BoNT F protease 0 and BJeLR lethal -5.
Screening Clc1ccc(-c2noc(CCCOc3ccccc3)n2)cc1 returned BoNT-A LC inh2 -1, Anthrax LF prot 0, Bead autofluor 11319, BoNT F protease -6 and BJeLR lethal 11.
Screening c1ccc(-n2ncc3c(NCCN4CCOCC4)ncnc32)cc1 returned BoNT-A LC inh2 0, Anthrax LF prot 1, Bead autofluor 16340*, BoNT F protease 0 and BJeLR lethal 2.
`CCCc1cc2nnc(SCC(=O)N(C)C3CCCCC3)n2c(N)n1` gave BoNT-A LC inh2 0, Anthrax LF prot 0, Bead autofluor 5479, BoNT F protease 9 and BJeLR lethal -9.
Screening CC1CCCCN1C(=O)/C(=C\c1ccccc1)c1ccccc1 (stereo not drawn) returned BoNT-A LC inh2 5, Anthrax LF prot 0, Bead autofluor 21700*, BoNT F protease 5 and BJeLR lethal 6.
For Cn1c(=O)oc2cc(S(=O)(=O)NCCC(=O)N3CC=C(c4ccccc4)CC3)ccc21 the results were BoNT-A LC inh2 0, Anthrax LF prot -2, Bead autofluor 23639*, BoNT F protease -3 and BJeLR lethal 6.
Screening N/C(=N\OC(=O)c1cccc2ccccc12)c1cccc([N+](=O)[O-])c1 returned BoNT-A LC inh2 -1, Anthrax LF prot -1, Bead autofluor 16600*, BoNT F protease 0 and BJeLR lethal -1.
For CC(=O)c1ccc(NC(=O)CCS(=O)(=O)c2ccc3c(c2)n(C)c(=O)c(=O)n3C)cc1 the results were BoNT-A LC inh2 -1, Anthrax LF prot -4, Bead autofluor 6377, BoNT F protease -5 and BJeLR lethal -10.
For CC1CN(Cc2ccccc2)c2nc3c(c(=O)n(C)c(=O)n3C)n2C1 (stereo not drawn) the results were BoNT-A LC inh2 inconclusive, Anthrax LF prot 0, Bead autofluor 20687*, BoNT F protease -1 and BJeLR lethal -4.
For Cn1c(NCc2ccccc2)nc2c1c(=O)n(Cc1ccc(Br)cc1)c(=O)n2C the results were BoNT-A LC inh2 -1, Anthrax LF prot 1, Bead autofluor 3167, BoNT F protease 1 and BJeLR lethal 8.
For Cc1cc2c(c(SCC(=O)N(C)c3ccccc3)n1)C(=O)OC2 the results were BoNT-A LC inh2 1, Anthrax LF prot -2, Bead autofluor 4182, BoNT F protease 22 and BJeLR lethal 2.
For Cc1ccc(C(=O)Nc2ccccc2N2CCCCC2)o1 the results were BoNT-A LC inh2 0, Anthrax LF prot 4, Bead autofluor 5824, BoNT F protease 4 and BJeLR lethal 7.
For COc1ccc(-c2nn(-c3ccccc3)cc2C(=O)O)cc1OC the results were BoNT-A LC inh2 -1, Anthrax LF prot -3, Bead autofluor 10292, BoNT F protease -10 and BJeLR lethal -4.
`Cc1cccc(OCCC(=O)NCC(c2ccccc2)N(C)C)c1` (stereo not drawn) gave BoNT-A LC inh2 -2, Anthrax LF prot -1, Bead autofluor 25146*, BoNT F protease 1 and BJeLR lethal 4.

Screening results (PubChem BioAssay)
